Bioassay records from PubChem BioAssay.
A selection: hits, their analogues and other compounds. The true share with any hit is near 2.3%.
Mcl-1 Bim block: human Bim-Mcl-1 interaction inhibition. Q07820. Bead-based flow cytometry, Bim peptide-Mcl-1 binding. inhibition, % at 10 µM. 190,000 compounds, 0.1% hits. AID 1009; in the data active = inhibition above about 40%
Mcl1-Noxa inh: disrupts binding of human Mcl-1 to Noxa peptide; inhibition, % at 21.7 µM; Q07820; TR-FRET Mcl-1/Noxa peptide binding, 2 h; AID 1022; 220,000 compounds, 1.5% hits;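 active = compounds that cut the protein-peptide binding signal by more than 50% relative to plate controls in a single-dose test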;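 also: His-tagged Mcl-1 with rhodamine Noxa BH3 peptide and terbium anti-His antibody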
Mcl1-Bid inh: Mcl-1/Bid interaction inhibition. Q07820. TR-FRET Mcl-1/Bid-Dy647 peptide binding, 1536-well. inhibition, % at 21.7 µM. 220,000 compounds, 0.97% hits. AID 1021;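 active = compounds that cut the binding signal by more than half at the single screening dose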;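 also: His-tagged Mcl-1 with europium anti-His antibody binding Bid BH3 peptide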
BCLXL inh: Bcl-xL (human) inhibition; Q07817; GST-Bcl-xL / FITC-Bim BH3 peptide fluorescence polarization; inhibition, % at 10.9 µM; 320,000 compounds, 0.7% hits;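 active = inhibition above the mean of all tested compounds plus 3 SD, cutoff set per campaign, cut at about 30% in these data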;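 also: inhibitors lower millipolarization by displacing the labeled peptide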
MCL1 BIM primary: MCL1-BIM-BH3 interaction inhibition (human) | GST-MCL1 / FITC-Bim-BH3 fluorescence polarization | inhibition, % at 10.9 µM | 320,000 compounds, 0.68% hits | AID 2057 | Q07820;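 active = inhibition above the mean inhibition of all tested compounds plus 3 SD, set per campaign, cut at about 40% in these data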;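 also: higher means more loss of mP so more displacement of Bim peptide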
GLD-1 RNA inh: GLD-1-TGE RNA interaction inhibition (C. elegans); Q17339; purified GLD-1 + fluorescein TGE RNA, fluorescence polarization; inhibition, % at 5.96 µM; 320,000 compounds, 0.44% hits;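 active = percent inhibition above a per-plate cutoff, the plate mean of test compounds plus 3 SD, cut at about 30% in these data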
Target sequence (Q17339 whole entry, looked up): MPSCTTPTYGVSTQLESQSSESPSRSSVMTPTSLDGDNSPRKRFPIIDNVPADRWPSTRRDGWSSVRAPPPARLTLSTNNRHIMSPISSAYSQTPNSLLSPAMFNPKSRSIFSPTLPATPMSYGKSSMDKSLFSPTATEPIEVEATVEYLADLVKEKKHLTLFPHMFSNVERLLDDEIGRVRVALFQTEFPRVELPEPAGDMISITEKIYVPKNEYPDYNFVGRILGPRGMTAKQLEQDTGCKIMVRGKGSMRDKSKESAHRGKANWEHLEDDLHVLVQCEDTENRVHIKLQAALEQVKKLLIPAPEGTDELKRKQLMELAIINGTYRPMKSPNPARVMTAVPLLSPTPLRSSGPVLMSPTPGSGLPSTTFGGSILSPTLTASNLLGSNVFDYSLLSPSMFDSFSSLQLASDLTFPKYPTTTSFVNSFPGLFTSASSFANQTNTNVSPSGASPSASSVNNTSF
Bcl-xL conf: Bcl-xL (human) inhibition, MCL1 counter-screen confirmation; GST-Bcl-xL / FITC-Bim BH3 peptide FP binding; 1,700 compounds, 54% hits; inhibition, % at 10.9 µM; shares compounds with MCL1 BIM primary;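 active = inhibition above a cutoff equal to the mean inhibition of all tested compounds plus 3 SD, cut at about 30% in these data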
MCL1 BIM confirm: confirmation of human MCL1 and BIM-BH3 interaction inhibitors | shares compounds with MCL1 BIM primary | GST-MCL1 / FITC-Bim-BH3 fluorescence polarization | 1,700 compounds, 61% hits | inhibition, % at 10.9 µM;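 active = inhibition above the average of all tested compounds plus 3 SD, cut at about 40% in these data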
Hits are given with their value; n = inactive; x = not tested or not shown; + = active, no number; ! = a repeat was not active.

SMILES	Mcl-1 Bim block	Mcl1-Noxa inh	Mcl1-Bid inh	BCLXL inh	MCL1 BIM primary	GLD-1 RNA inh	Bcl-xL conf	MCL1 BIM confirm
O=C1/C(=C/c2ccccc2)Nc2ccccc21	n	n	n	64	57	n	56	82
Cc1ccc(CS(=O)(=O)CC(C)(O)c2ccccc2)cc1 (stereo not drawn)	x	x	x	n	n	n	x	x
O=C1/C(=C/c2cccc(F)c2)Oc2cc(O)ccc21	x	x	x	75	66	70	83	98
Cc1onc(-c2ccccc2Cl)c1C(=O)NCc1ccco1	n	n	n	n	66	n	n	65
Cc1nc(COC(=O)c2ccc(CO)cc2)cs1	n	n	n	n	n	n	x	x
N#C/C(=C\c1cccc([N+](=O)[O-])c1)C(=O)NCC1CCCO1 (stereo not drawn)	n	n	n	60.9	50.1	n	n	n
O=S(=O)(NNc1ncc(C(F)(F)F)cc1Cl)c1ccccc1	x	x	x	n	n	n	x	x
COc1cccc(C2C3CN(C)CC=C3C(C#N)=C(N)C2(C#N)C#N)c1OC (stereo not drawn)	n	n	n	116	135	78	77	97
COc1ccc(C(=O)Oc2ccc(/C=N/NC(=O)c3ccccc3OC)cc2[N+](=O)[O-])cc1	n	n	n	n	n	n	x	x
Cc1ccc(Cl)cc1NC(=O)COC(=O)CC1CCCCC1	x	x	x	n	n	n	x	x
CC(C)c1cc(CNC(=O)C2CCC(=O)N(Cc3ccccc3F)C2)on1 (stereo not drawn)	x	x	x	n	n	n	x	x
CN(CC(=O)NC(=O)NC1CCCCC1)Cc1ccccc1	x	x	x	n	n	n	x	x
CCc1oc2ccccc2c1C(=O)c1cc(Br)c(O)c(Br)c1	n	n	52!	n	62	n	n	n
COCC(=O)Nc1ccc(N(C)C)cc1	n	n	n	n	n	n	x	x
COc1ccccc1CNC(=O)CNC(=O)N1CC(=O)Nc2ccccc21	x	x	x	n	n	n	x	x
CSCCC(NC(=O)COc1ccccc1)C(=O)OCc1ccc([N+](=O)[O-])cc1 (stereo not drawn)	x	x	x	n	n	n	x	x
N#CC1=C(N)C(C#N)(C#N)C(c2ccc[nH]2)C2CCCC=C12 (stereo not drawn)	n	n	n	67	72	77	39	n
CNc1ccc2c3c(cccc13)C(=O)N(C)C2=O	x	x	x	178	+	119	+	+
Cc1cnc(C(=O)OCC(=O)Nc2ccc(Br)c(C)c2)cn1	x	x	x	n	n	n	x	x
O=C(c1ccc2nc(-c3ccco3)c(-c3ccco3)nc2c1)N1CCN(c2ncccn2)CC1	n	100	n	38	81	n	35	50
COc1cc(OC)c(NC(=O)Cc2cccs2)cc1Cl	x	x	x	n	n	n	x	x
COc1ccc(NC(=O)c2ccc(Cl)nc2)cc1S(=O)(=O)N1CCOCC1	x	x	x	n	n	n	x	x
Nc1nc(-c2cccs2)c(CC(=O)O)s1	n	n	n	n	n	n	x	x
Cc1sc2nc3c(SC(C)C(=O)O)cc(C(=O)c4ccccc4O)cn3c(=O)c2c1C (stereo not drawn)	n	n	n	n	n	n	x	x
CN(Cc1ccccc1)C(=O)NC1CCCCC1	x	n	n	n	n	n	x	x
SMILES	Mcl-1 Bim block	Mcl1-Noxa inh	Mcl1-Bid inh	BCLXL inh	MCL1 BIM primary	GLD-1 RNA inh	Bcl-xL conf	MCL1 BIM confirm
O=C1NC(=O)/C(=C\c2ccc(O)cc2O)S1	n	95	n	31	50	n	94	133
O=C1c2cccc(O)c2C(=O)c2c(O)cccc21	n	n	n	119.3	157.7	92.1	80.9	96.8
N#CC1=C(N)C(C#N)(C#N)C(c2cccnc2)C2CC(c3ccccc3)CC=C12 (stereo not drawn)	n	n	n	110	135	103	n	n
Cc1ccccc1C1C2=C(Nc3[nH]n(-c4ccccc4)c(=O)c31)c1ccccc1C2=O (stereo not drawn)	n	n	n	n	n	n	x	x
COc1cccc(/C=N/NC(=O)c2cc3cc([N+](=O)[O-])ccc3s2)c1O	n	68	84	n	45	n	n	90
O=C(Nc1ccccc1)C(=O)Nc1ccc2c(c1)N(C(=O)C1CC1)CCC2	x	x	x	n	n	n	x	x
Cc1ccc(C(=O)OCC(=O)NC(=O)c2ccc(C(C)(C)C)cc2)c(O)c1	x	x	x	62.0	69.8	n	n	n
COc1c(N2CCNC(C)C2)c(F)cc2c(=O)c(C(=O)O)cn(C3CC3)c12 (stereo not drawn)	x	x	x	n	n	n	x	x
CN(C(=O)CN1C(=O)NC(C)(c2cccc(Br)c2)C1=O)C1CCCCC1 (stereo not drawn)	x	x	x	n	82	n	n	n
CCN(CC)C(=O)COc1ccc2c(-c3ccccc3)cc(=O)oc2c1	x	x	x	n	+	n	n	n
O=C(O)c1ccc2nc(-c3ccccc3)sc2c1	n	n	n	n	n	n	x	x
COc1ccccc1CN1CCNC(=O)C1CC(=O)N(C)Cc1ccon1 (stereo not drawn)	n	n	n	n	n	n	x	x
CCN(CC)S(=O)(=O)c1cccc(C(=O)N/N=C2\CCCC(=O)C2)c1	x	n	n	41	56	114	n	n
CCCCC1=CC2=C(c3ccco3)C(=O)C(C)(OC(=O)c3ccc(OC)cc3)C(=O)C2=CN1CCCN(CC)CC (stereo not drawn)	x	n	n	49	53	34	158	+
COc1ccc(-c2nc3ccc(C(=O)NCC(OC)OC)cc3nc2-c2ccc(OC)c(OC)c2)cc1OC	x	x	x	n	n	n	x	x
O=C(Nc1nnc(C2CC2)s1)c1ccc(Cl)nc1	x	x	x	n	178	n	n	n
COc1ccc(-c2nnn(CC(=O)N3CCOCC3)n2)cc1	n	n	n	n	n	n	x	x
CCn1cc(C(=O)NCc2ccco2)c(=O)c2cc(S(=O)(=O)N3CCCCCC3)ccc21	n	n	n	n	n	n	x	x
CCOC(=O)c1[nH]c(C)c(C(=O)N2CCCC(Nc3ccc(C)c(C)c3)C2)c1C (stereo not drawn)	x	x	x	n	n	n	x	x
O=C(c1cccc(C(F)(F)F)c1)N1CCC2(CC1)NCCc1[nH]cnc12	x	x	x	n	n	n	x	x
Brc1c(CSc2nc3ccccc3s2)nc2ncccn12	n	n	n	n	n	n	x	x
Clc1ccc(C2Nc3cccc4cccc(c34)N2)cc1	x	x	x	44	67	n	n	n
